Consider 8 compounds from the supplement of paper PMC4954754.

± gives the uncertainty stated by the source.

The test system of this experiment is HEK293T-Rex ERSE-FLuc. Briefly: ERSE-FLuc reporter activation, triplicate confirmation, relative to 500 nM thapsigargin (% of thapsigargin); higher = stronger ATF6/ERSE reporter activation. The settings on record: 6.8 µM; 18 h; screen: confirmation. As to the method: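 HEK293T-Rex cells stably expressing the ERSE-firefly luciferase (BiP promoter, ATF6-preferring) or XBP1-splicing Renilla luciferase (IRE1/XBP1s) reporter, 1536-well plates, compound at 6.8 µM for 18 hr at 37 °C; luminescence read […] and expressed as % activation = 100*(compound - median DMSO)/(median 500 nM thapsigargin - median DMSO). Primary screen was single-pass; confirmation screen in triplicate (mean ± SD).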
Consider `Cc1ccc(O)c(NC(=O)CSc2ccccc2)c1`, for which the ERSE-FLuc reporter activation was determined as 51.1 ± 12.
Take `CC(=O)Nc1ccc2nc(-c3ccc(OC(C)=O)cc3)sc2c1`: the ERSE-FLuc reporter activation is 25.9 ± 3.6.
As for `Nc1ccccc1NC(=O)c1ccc(C(=O)Nc2ccccc2N)cc1`, the figure is 25.1 ± 3.8; as for `NC(=O)c1c(NC(=O)c2cccc3ccccc23)sc2c1CCC2`, 32 ± 1.6; as for `c1ccc2cc(-c3cnnc(N4CCOCC4)n3)ccc2c1`, 29 ± 8.7.
Compound `Cc1ccc(/C=N/NC(=O)c2cccc(Cl)c2)cc1` registered an ERSE-FLuc reporter activation of 31.9 ± 1.9.
As for `CCOc1cccc(C(=O)Nc2ccc(Br)cn2)c1`, the figure is 26 ± 3.3; as for `O=C(Nc1ccccc1O)c1cc2ccccc2o1`, 33 ± 7.3.
